# Measured values: PubChem BioAssay (EPA / NIEHS)
# Inconclusive results are not listed. Calls of active or inactive are those of the source. How the source made its calls: active means hit-call score of the fitted dose curve at least 0.9, where 1 is the maximum; inconclusive means response in the unintended direction; inactive means score below 0.9.
# What was measured:
# [1] = molecular target: human Dual Specificity Protein Phosphatase 3 (DUSP3), DUSP3 (gene 1845) (UniProt P51452); assay: NVS_ENZ_hDUSP3: NovaScreen (NVS) Enzymatic Assay for human Dual Specificity Protein Phosphatase 3 (DUSP3) (AID 2283152);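 further: phosphatase activity of recombinant human DUSP3 on a fluorogenic substrate without cells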
# Method in brief: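 Cell-free assay with recombinant human DUSP3 and fluorogenic substrate, read by fluorescence intensity. Primary screen ran duplicate at 25 uM; actives followed up in concentration series; loss of signal versus DMSO scored.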
# [2] = molecular target: human AKT serine/threonine Kinase 2 (AKT2), AKT2 (gene 208) (UniProt P31751); assay: NVS_ENZ_hAKT2: NovaScreen (NVS) Enzymatic Assay for human AKT serine/threonine Kinase 2 (AKT2) (AID 2283141)
# Method in brief: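 Cell-free fluorescence/electrophoretic mobility shift readout of recombinant human AKT2 activity, 1 h after chemical dosing. Duplicate primary screen at 25 uM, then singleton concentration-response up to 50 uM; loss of signal versus DMSO baseline.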
# [3] = molecular target: human Ephrin type-A Receptor 1 (EphA1), EPHA1 (gene 2041) (UniProt P21709); assay: NVS_ENZ_hEphA1: NovaScreen (NVS) Enzymatic Assay for human Ephrin type-A Receptor 1 (EphA1) (AID 2283158);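 further: activity is signal loss versus DMSO meaning EphA1 kinase inhibition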
# Method in brief: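 Here the EphA1 protein is recombinant and the substrate fluorescent, with electrophoretic separation before fluorescence detection at 1 hour. Signal loss against DMSO defines activity; plate controls included; follow-up concentration series reach 50 uM.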
# [4] = molecular target: human Caspase 8 (CASP8), CASP8 (gene 841) (UniProt Q14790); assay: NVS_ENZ_hCASP8: NovaScreen (NVS) Enzymatic Assay for human Caspase 8 (CASP8) (AID 2283146)
# Method in brief: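 E. coli-expressed enzyme was used in a cell-free fluorogenic substrate assay read 1 h after dosing. Loss of signal was scored relative to DMSO, and the primary screen was run in duplicate at 25 uM.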
# [5] = molecular target: Mitogen-activated protein kinase 3 (Homo sapiens) (UniProt P27361); assay: NVS_ENZ_hMAPK3: NovaScreen (NVS) Enzymatic Assay for human Mitogen-Activated Protein Kinase 3 (MAPK 3) (AID 2283177)
# Method in brief: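 Cell-free enzymatic assay with recombinant protein and specific substrate; fluorescence and electrophoretic mobility shift read-out 1 h after dosing. Primary screen duplicate at 25 uM; actives then run in concentration-response up to 50 uM, loss of signal versus DMSO.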
# [6] = molecular target: human Caspase 4 (CASP4), CASP4 (gene 837) (UniProt P49662); assay: NVS_ENZ_hCASP4: NovaScreen (NVS) Enzymatic Assay for human Caspase 4 (CASP4) (AID 2283143)
# Method in brief: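 The cell-free assay used E. coli-expressed enzyme with a fluorogenic substrate, read 2 h after dosing. Signal loss was scored versus DMSO. Screening was in duplicate at 25 uM, then singleton concentration-response up to 50 uM.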
# [7] = molecular target: Histone deacetylase 3 (Homo sapiens) (UniProt O15379); assay: NVS_ENZ_hHDAC3: NovaScreen (NVS) Enzymatic Assay for human Histone Deacetylase 3 (HDAC3) (AID 2283163)
# Method in brief: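 Recombinant human HDAC3 with fluorescent substrate, 1 h after dosing; product separated from substrate by electrophoretic mobility shift and read by fluorescence. Primary screen at 25 uM in duplicate; actives (e.g. ≥30% inhibition) retested in concentration-response up to 50 uM.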
# [8] = molecular target: Collagenase 3 (Homo sapiens) (UniProt P45452); assay: NVS_ENZ_hMMP13: NovaScreen (NVS) Enzymatic Assay for human Matrix Metalloproteinase-13 (MMP13) (AID 2283182)
# Method in brief: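 Recombinant MMP13 cleaving fluorescent substrate, cell-free, measured 1 h after dosing. Primary duplicate screen at 25 uM; actives tested in concentration-response up to 50 uM; loss of signal relative to DMSO.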
# [9] = molecular target: Glycogen synthase kinase-3 beta (Homo sapiens) (UniProt P49841); assay: NVS_ENZ_hGSK3b: NovaScreen (NVS) Enzymatic Assay for human Glycogen Synthase Kinase-3 beta (GSK3b) (AID 2283165)
# Method in brief: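 Recombinant enzyme with specific fluorescent substrate, 1 h, product separated by electrophoretic mobility shift. Primary duplicate screen at 25 uM; actives (e.g. 30% inhibition) followed in singleton concentration-response to 50 uM. Signal loss fitted versus DMSO.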
# [10] = molecular target: human Elastase, ELANE (gene 1991) (UniProt P08246); assay: NVS_ENZ_hElastase: NovaScreen (NVS) Enzymatic Assay for human Elastase (AID 2283153)
# Method in brief: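 Cell-free elastase from human neutrophils, 1.5 h after dosing, activity read by absorbance. Primary screen in duplicate at 25 uM; hits (e.g., 30% inhibition) rerun in singleton concentration-response up to 50 uM, fitted versus DMSO.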
# [11] = molecular target: human MAP Kinase-Activated Protein Kinase 2 (MAPKAPK2), MAPKAPK2 (gene 9261) (UniProt P49137); assay: NVS_ENZ_hMAPKAPK2: NovaScreen (NVS) Enzymatic Assay for human MAP Kinase-Activated Protein Kinase 2 (MAPKAPK2) (AID 2283178)
# Method in brief: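 Cell-free recombinant human MAPKAPK2 activity measured by fluorescence with electrophoretic mobility shift separation of substrate and product, 1 hr after dosing. Loss of signal versus DMSO; primary screen at 25 uM, concentration-response up to 50 uM.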
# [12] = molecular target: human Esterase Plasma (ES), BCHE (gene 590) (UniProt P06276); assay: NVS_ENZ_hES: NovaScreen (NVS) Enzymatic Assay for human Esterase Plasma (ES) (AID 2283157)
# Method in brief: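 Chemicals were added to plasma-extracted human enzyme in a cell-free format, and activity was read colorimetrically after 0.25 hour. Activity loss was referenced to DMSO; concentration-response top dose was 50 uM.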
# [13] = molecular target: human Janus Kinase 2 (Jak2), JAK2 (gene 3717) (UniProt O60674); assay: NVS_ENZ_hJak2: NovaScreen (NVS) Enzymatic Assay for human Janus Kinase 2 (Jak2) (AID 2283169)
# Method in brief: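 Cell-free recombinant human JAK2 enzyme activity assay, fluorescence/electrophoretic mobility shift read 1 h after dosing. Screened in duplicate at 25 uM, then concentration-response up to 50 uM; activity as signal loss relative to DMSO.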
# [14] = molecular target: human FYN Proto-Oncogene, Src family Tyrosine Kinase (Fyn), FYN (gene 2534) (UniProt P06241); assay: NVS_ENZ_hFyn: NovaScreen (NVS) Enzymatic Assay for human FYN Proto-Oncogene, Src family Tyrosine Kinase (Fyn) (AID 2283161)
# Method in brief: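 Recombinant enzyme with fluorescent substrate, product separated by electrophoretic mobility shift; read 1 h after dosing. Duplicate 25 uM single-point screen, actives retested in concentration series; loss of signal vs DMSO.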
# [15] = molecular target: human LYN Proto-Oncogene, Src family Tyrosine Kinase (LynA), LYN (gene 4067) (UniProt P07948); assay: NVS_ENZ_hLynA: NovaScreen (NVS) Enzymatic Assay for human LYN Proto-Oncogene, Src family Tyrosine Kinase (LynA) (AID 2283173)
# Method in brief: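 Recombinant kinase with fluorescent substrate; product separated from substrate by electrophoretic mobility shift and read 1 h after dosing. Duplicate screen at 25 uM, then concentration-response up to 50 uM; activity scored as signal loss against DMSO.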
# [16] = molecular target: human Insulin Receptor (InsR), INSR (gene 3643) (UniProt P06213); assay: NVS_ENZ_hInsR: NovaScreen (NVS) Enzymatic Assay for human Insulin Receptor (InsR) (AID 2283168)
# Method in brief: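 Fluorescent substrate phosphorylation by recombinant kinase, product resolved by electrophoretic mobility shift, read 1 h after dosing. Screened in duplicate at 25 uM; hits (e.g., 30% inhibition) run in concentration-response to 50 uM; DMSO as baseline.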
# Chain of human Janus Kinase 2 (Jak2), JAK2 (gene 3717) (O60674 whole entry, looked up): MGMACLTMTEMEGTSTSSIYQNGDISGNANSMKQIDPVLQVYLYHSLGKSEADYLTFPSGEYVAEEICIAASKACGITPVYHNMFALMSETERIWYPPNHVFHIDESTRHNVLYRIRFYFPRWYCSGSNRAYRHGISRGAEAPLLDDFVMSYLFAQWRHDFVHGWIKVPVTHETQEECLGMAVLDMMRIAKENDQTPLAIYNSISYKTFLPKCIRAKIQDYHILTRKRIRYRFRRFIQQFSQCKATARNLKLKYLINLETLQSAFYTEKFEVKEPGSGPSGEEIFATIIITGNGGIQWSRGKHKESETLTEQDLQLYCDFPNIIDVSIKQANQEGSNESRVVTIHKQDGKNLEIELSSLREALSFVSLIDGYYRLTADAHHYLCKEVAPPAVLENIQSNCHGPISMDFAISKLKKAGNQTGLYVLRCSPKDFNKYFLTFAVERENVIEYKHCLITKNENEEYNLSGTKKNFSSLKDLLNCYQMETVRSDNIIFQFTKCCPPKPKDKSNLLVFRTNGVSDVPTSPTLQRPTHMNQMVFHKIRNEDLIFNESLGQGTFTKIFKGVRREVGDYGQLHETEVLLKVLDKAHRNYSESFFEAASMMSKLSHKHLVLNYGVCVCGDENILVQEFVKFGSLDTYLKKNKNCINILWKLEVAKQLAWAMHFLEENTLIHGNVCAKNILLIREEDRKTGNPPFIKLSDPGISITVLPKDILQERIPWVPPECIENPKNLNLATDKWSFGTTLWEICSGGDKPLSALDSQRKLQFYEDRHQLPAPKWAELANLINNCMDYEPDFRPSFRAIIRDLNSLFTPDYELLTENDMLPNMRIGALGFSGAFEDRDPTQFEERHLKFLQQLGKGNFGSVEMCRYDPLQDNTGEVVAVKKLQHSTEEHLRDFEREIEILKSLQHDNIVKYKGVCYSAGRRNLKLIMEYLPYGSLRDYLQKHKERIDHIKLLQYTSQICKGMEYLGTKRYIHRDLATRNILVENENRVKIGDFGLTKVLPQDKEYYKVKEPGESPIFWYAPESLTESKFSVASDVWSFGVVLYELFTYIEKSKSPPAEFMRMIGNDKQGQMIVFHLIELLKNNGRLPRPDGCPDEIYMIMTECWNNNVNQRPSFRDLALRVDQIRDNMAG
# Chain of Glycogen synthase kinase-3 beta (Homo sapiens) (P49841 whole entry, looked up): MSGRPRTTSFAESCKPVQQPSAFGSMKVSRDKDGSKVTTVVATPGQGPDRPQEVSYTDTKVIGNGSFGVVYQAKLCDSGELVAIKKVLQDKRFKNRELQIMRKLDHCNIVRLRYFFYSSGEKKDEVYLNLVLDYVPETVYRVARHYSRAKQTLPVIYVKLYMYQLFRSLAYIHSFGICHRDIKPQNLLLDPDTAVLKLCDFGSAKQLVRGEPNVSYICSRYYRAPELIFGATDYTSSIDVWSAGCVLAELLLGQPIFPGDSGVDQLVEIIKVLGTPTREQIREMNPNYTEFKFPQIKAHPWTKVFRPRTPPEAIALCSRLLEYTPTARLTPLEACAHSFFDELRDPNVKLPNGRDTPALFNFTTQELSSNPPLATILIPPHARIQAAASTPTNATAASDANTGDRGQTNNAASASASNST
# Chain of human Esterase Plasma (ES), BCHE (gene 590) (P06276 whole entry, looked up): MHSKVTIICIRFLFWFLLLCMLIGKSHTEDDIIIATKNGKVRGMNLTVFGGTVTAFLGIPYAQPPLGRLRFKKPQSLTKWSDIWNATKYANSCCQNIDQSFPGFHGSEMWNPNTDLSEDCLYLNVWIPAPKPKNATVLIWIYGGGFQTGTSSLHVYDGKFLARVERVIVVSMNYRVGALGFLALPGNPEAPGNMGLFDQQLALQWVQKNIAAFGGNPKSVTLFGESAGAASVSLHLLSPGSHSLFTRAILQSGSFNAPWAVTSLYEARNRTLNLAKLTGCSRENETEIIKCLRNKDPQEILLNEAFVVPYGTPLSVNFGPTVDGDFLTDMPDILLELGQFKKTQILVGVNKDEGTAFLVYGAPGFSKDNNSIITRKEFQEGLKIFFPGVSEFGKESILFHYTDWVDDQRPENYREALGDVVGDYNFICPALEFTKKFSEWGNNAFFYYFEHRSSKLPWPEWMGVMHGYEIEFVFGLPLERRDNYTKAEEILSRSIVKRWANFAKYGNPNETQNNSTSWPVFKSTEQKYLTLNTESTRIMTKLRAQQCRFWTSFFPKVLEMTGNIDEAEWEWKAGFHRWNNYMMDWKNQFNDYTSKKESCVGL
# Chain of human Ephrin type-A Receptor 1 (EphA1), EPHA1 (gene 2041) (P21709 whole entry, looked up): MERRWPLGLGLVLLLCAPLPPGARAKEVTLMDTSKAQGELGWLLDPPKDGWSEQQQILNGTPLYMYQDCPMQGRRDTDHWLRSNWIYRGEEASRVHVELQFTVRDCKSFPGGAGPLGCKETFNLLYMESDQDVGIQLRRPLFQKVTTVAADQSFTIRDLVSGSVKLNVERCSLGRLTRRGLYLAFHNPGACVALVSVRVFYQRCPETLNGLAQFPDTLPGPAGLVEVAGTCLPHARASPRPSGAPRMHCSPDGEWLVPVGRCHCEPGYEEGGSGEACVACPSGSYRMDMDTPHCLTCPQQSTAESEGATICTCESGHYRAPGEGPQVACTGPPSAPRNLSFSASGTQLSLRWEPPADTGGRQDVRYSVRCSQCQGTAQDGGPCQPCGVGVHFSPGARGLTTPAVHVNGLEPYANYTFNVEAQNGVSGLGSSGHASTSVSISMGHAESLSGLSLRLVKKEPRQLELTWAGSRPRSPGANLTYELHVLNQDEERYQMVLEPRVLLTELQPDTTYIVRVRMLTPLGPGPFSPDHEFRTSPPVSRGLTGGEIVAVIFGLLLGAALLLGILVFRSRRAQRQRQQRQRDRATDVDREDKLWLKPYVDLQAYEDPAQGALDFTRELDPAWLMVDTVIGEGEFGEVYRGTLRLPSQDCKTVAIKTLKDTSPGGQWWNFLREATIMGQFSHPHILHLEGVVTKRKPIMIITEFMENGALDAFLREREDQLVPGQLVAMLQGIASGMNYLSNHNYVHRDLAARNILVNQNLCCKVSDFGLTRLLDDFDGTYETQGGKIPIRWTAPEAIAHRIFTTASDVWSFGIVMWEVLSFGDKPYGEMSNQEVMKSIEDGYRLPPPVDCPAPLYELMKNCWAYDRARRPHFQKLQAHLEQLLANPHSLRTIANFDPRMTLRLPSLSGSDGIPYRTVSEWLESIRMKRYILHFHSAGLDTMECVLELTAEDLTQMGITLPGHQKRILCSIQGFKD
# Chain of human Elastase, ELANE (gene 1991) (P08246 whole entry, looked up): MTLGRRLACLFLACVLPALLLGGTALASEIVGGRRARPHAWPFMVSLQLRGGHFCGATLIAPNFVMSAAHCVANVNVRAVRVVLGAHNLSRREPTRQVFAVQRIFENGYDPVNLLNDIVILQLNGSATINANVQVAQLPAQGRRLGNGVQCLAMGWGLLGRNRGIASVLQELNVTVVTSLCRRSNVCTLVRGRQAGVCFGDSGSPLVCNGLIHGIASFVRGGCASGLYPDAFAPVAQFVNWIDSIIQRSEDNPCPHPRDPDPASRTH
# Chain of human MAP Kinase-Activated Protein Kinase 2 (MAPKAPK2), MAPKAPK2 (gene 9261) (P49137 whole entry, looked up): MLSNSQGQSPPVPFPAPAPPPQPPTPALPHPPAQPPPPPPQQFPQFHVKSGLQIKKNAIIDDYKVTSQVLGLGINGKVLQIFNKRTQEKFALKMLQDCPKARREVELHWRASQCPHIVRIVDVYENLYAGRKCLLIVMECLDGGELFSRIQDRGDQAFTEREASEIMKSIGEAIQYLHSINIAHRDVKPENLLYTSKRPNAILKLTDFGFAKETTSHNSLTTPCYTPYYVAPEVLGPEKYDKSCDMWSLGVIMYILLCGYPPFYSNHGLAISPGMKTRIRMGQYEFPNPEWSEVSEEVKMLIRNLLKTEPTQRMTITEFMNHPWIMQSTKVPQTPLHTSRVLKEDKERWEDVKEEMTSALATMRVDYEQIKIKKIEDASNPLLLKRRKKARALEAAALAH
# Chain of Histone deacetylase 3 (Homo sapiens) (O15379 whole entry, looked up): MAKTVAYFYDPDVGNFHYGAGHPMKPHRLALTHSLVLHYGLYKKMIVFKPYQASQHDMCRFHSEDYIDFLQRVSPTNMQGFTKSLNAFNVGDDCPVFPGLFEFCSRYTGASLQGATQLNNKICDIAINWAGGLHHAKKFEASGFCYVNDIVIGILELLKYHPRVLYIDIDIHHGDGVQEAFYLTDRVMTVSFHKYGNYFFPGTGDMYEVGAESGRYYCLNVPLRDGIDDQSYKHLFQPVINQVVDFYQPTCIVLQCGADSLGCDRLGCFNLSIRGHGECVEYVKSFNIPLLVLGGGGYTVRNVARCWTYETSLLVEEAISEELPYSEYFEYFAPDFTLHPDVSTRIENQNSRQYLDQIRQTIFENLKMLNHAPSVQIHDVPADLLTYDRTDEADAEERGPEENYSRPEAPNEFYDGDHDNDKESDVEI
# Chain of human AKT serine/threonine Kinase 2 (AKT2), AKT2 (gene 208) (P31751 whole entry, looked up): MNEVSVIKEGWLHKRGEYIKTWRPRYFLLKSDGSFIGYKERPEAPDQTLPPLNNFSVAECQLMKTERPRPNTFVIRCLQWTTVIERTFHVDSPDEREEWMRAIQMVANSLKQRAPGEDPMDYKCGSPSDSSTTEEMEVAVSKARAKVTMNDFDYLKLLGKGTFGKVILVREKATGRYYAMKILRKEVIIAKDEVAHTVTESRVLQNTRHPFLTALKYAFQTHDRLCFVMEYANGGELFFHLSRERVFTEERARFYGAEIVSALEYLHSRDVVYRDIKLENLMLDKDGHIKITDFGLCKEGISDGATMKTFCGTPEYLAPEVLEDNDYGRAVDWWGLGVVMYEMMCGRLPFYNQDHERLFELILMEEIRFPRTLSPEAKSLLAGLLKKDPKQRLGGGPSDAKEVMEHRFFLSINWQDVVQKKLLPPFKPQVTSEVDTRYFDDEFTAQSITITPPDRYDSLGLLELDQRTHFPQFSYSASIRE
# Chain of human Dual Specificity Protein Phosphatase 3 (DUSP3), DUSP3 (gene 1845) (P51452 whole entry, looked up): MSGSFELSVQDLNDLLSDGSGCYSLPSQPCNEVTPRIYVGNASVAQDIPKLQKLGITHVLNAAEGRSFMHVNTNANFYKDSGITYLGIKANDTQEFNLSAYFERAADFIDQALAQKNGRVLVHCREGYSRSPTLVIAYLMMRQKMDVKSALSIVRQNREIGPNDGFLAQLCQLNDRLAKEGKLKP
compound,measurement,setting,value
CCCCN1C(=O)[C@@H]([C@H](O)C2CCCCC2)NC(=O)C12CCN(Cc1ccc(Oc3ccc(C(=O)O)cc3)cc1)CC2,AC50,[1],14.8 µM (active)
OCCOCCOCCO,outcome,[2],inactive
same,outcome,[3],inactive
Cc1ccc(S(=O)(=O)NC(=O)NN2CCCCCC2)cc1,outcome,[2],inactive
CC[C@H](C)C(=O)O[C@H]1C[C@H](O)C=C2C=C[C@H](C)[C@H](CC[C@@H](O)C[C@@H](O)CC(=O)O)[C@H]21,outcome,[4],inactive
same,outcome,[5],inactive
COc1cc2c(c(OC)c1OC)-c1ccc(OC)c(=O)cc1[C@@H](NC(C)=O)CC2,AC50,[6],0.485 µM (active)
same,outcome,[4],inactive
same,outcome,[7],inactive
same,AC50,[8],25.7 µM (active)
OCc1ccccc1,outcome,[9],inactive
NC(=O)NN=Cc1ccc([N+](=O)[O-])o1,AC50,[7],1.26 µM (active)
same,outcome,[9],inactive
OCC(CO)(CO)CO,outcome,[3],inactive
c1ccc2c(c1)-c1cccc3c1c-2cc1ccccc13,outcome,[10],inactive
same,outcome,[11],inactive
CCCCCCCC1CCC(=O)O1 (stereo not drawn),outcome,[9],inactive
c1ccc2ncccc2c1,outcome,[11],inactive
CCn1nc(C)c2c1C(=O)NCC(c1ccc(O)cc1)=N2,outcome,[10],inactive
same,outcome,[12],inactive
OC(CCl)CCl,outcome,[11],inactive
OCCNCCO,outcome,[9],inactive
c1ccc(C(O[C@@H]2CCCN(CCc3ccc4c(c3)OCO4)C2)c2ccccc2)cc1,AC50,[12],7.95 µM (active)
same,outcome,[9],inactive
CCc1ccc(O)c(C(C)(C)C)c1,outcome,[12],inactive
same,outcome,[13],inactive
OC(Cn1cncn1)(Cn1cncn1)c1ccc(F)cc1F,outcome,[13],inactive
COCc1nnc(-c2ccc[n+]([O-])c2)n1-c1c(Cl)c(Cl)cc2[nH]c(=O)c(=O)[nH]c12,AC50,[8],21.5 µM (active)
O=C(O)c1ccc2c(c1)nc(C(=O)NC1CCN(C3CC3)CC1)n2Cc1cc(-c2ccc(Cl)s2)on1,outcome,[9],inactive
same,outcome,[13],inactive
same,outcome,[5],inactive
COc1cc(C(C)C)c2c(c1)S(=O)(=O)N(COc1cc(=O)n3cccc(OCCN4CCCCC4)c3n1)C2=O,AC50,[10],0.0341 µM (active)
CCCCOC(=O)c1ccccc1,outcome,[12],inactive
C[C@]12C=CC(=O)C=C1CC[C@H]1[C@@H]3C[C@@H](O)[C@](O)(C(=O)CO)[C@@]3(C)C[C@H](O)[C@@]12F,outcome,[9],inactive
O=C(NO)C1(NS(=O)(=O)c2ccc(Oc3ccc(F)cc3)cc2)CCOCC1,outcome,[3],inactive
same,outcome,[14],inactive
same,outcome,[9],inactive
same,outcome,[13],inactive
same,outcome,[15],inactive
same,outcome,[11],inactive
same,AC50,[8],0.00244 µM (active)
CCCOc1ccc(S(=O)(=O)N2CCN(CC)CC2)cc1-c1nc2c(CC)n(Cc3ccccn3)nc2c(=O)[nH]1,outcome,[16],inactive
OC[C@H]1O[C@@H]2O[C@H]3[C@H](O)[C@@H](O)[C@@H](O[C@H]4[C@H](O)[C@@H](O)[C@@H](O[C@H]5[C@H](O)[C@@H](O)[C@@H](O[C@H]6[C@H](O)[C@@H](O)[C@@H](O[C@H]7[C@H](O)[C@@H](O)[C@@H](O[C@H]1[C@H](O)[C@H]2O)O[C@@H]7CO)O[C@@H]6CO)O[C@@H]5CO)O[C@@H]4CO)O[C@@H]3CO,outcome,[9],inactive
Cn1c(=O)c2[nH]cnc2n(C)c1=O,outcome,[11],inactive
CCCCC(CC)C(=O)OCCOCCOCCOC(=O)C(CC)CCCC (stereo not drawn),outcome,[11],inactive
c1ccc2cc3ccccc3cc2c1,outcome,[11],inactive
NNC(=O)c1ccncc1,outcome,[11],inactive
O=S(=O)(O)c1ccc(N=Nc2c(O)ccc3cc(S(=O)(=O)O)ccc23)cc1,AC50,[8],14.8 µM (active)
